Source: PubChem (National Center for Advancing Translational Sciences (NCATS))
Shown are actives, neighbours in structure and some others; about 7.8% of the full set was active somewhere.
HCMV antiviral: blocks human cytomegalovirus replication. HFF cells, HCMV-luciferase reporter, 72 h; hits give low values. activity change, negative = inhibition, % at 57.5 µM. 410,000 tested, 4.5% active. AID 1259415; in the data active = activity change below about -60%; inconclusive = no clear call, values can overlap the other calls; inactive = above about -39%
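Compounds were evaluated in HFFs infected with an HCMV luciferase reporter virus (MOI 1 PFU/cell). Luciferase in lysates collected 72 h post infection served as the replication measure.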
VACV Venus inh: vaccinia inhibition (Venus reporter); Vaccinia virus Venus reporter expression, fluorescence; Potency, µM (highest dose often 36.5 µM), hits mostly inhibitors; 330,000 tested, 0.46% active; calls by dose curve; tested in A549 cells; note: nearly all actives have a fitted effect of over 30% in size
Lassa entry inh: Lassa virus entry inhibition; 300,000 tested, 1.2% active; Potency, µM (doses to about 37.9 µM), actives largely listed as inhibitors; Lassa virus pseudotype entry inhibition, cell reporter; calls by dose curve; tested in HEK293 cells; note: nearly all actives have a fitted effect of over 50% in size
HCV inhibitor: blocks hepatitis C virus | Potency, µM (highest dose often 41.8 µM), actives largely listed as inhibitors | 340,000 tested, 3.4% active | Huh7.5.1 HCVcc-Cre infection, luciferase reporter, 44 h; active = well fitted inhibition curve with a large enough effect; inconclusive = small, poorly fitted or top-dose-only effect, or another doubt; inactive = no such curve, though single readings can be large or run the other way
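1,000 cells/well; 4 h culture; + compound; + HCVcc-Cre (~0.5 moi); 44 h; luciferase substrate, RT 15 min; read 15 sec.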
Marburg entry inh: blocks Marburg virus binding to or entry into cells. Marburg virus pseudotyped entry inhibition, cell reporter. Potency, µM (titrated, usually from 37.8 µM), usual class: inhibitors. 300,000 tested, 1.8% active; calls by dose curve; tested in HEK293 cells
Vaccinia mCherry: inhibitors of vaccinia virus infection (mCherry reporter signal); Vaccinia virus mCherry reporter infection, fluorescence; Potency, µM (highest dose often 36.5 µM), usual class: inhibitors; 310,000 tested, 0.63% active; AID 720579; calls by dose curve; tested in A549 cells; note: nearly all actives have a fitted effect of over 35% in size
Numbers stand for hits; i = inactive; ? = inconclusive; nt = no result given; + = active, no number; ! = a repeat was not active; [ ] = another dose, or the depositor's remark.

SMILES | HCMV antiviral | VACV Venus inh | Lassa entry inh | HCV inhibitor | Marburg entry inh | Vaccinia mCherry
CCOc1ccc(CCNC(=O)c2ccc(CSCc3ccccc3C)o2)cc1OCC | i | i | i | nt | nt | i
CC1=C(C(=O)Nc2cccnc2)C(c2cccc(F)c2)n2nc(SCc3ccccc3F)nc2N1 (stereo not drawn) | i | i | i | nt | i | i
O=C(N/N=C/c1cc(Br)c(Br)s1)c1ccncc1 | -89.6 | ? | 10µM | ? | ? | ?
COc1cc2c(c(OC)c1OC)-c1ccc(NC(=O)c3ccccc3)c(=O)cc1[C@@H](NC(C)=O)CC2 | -88.5 | i | i | i | i | i
O=C(N/N=C/c1ccc(Br)s1)c1ccncc1 | i | i | ? | i | ? | i
CC(=O)Nc1ccc(OCC(O)CNC(C)C)cc1 (stereo not drawn) | i | i | nt | i | nt | i
Cc1ccccc1NC(=O)COc1ccc2oc3c(c2c1)CCCC3 | i | i | i | nt | i | i
CCOC(=O)c1ccc(-[n+]2c(-c3ccccc3)cc(-c3ccccc3)cc2-c2ccccc2)cc1 | nt | ? | nt | 0.63µM | nt | i
CCN(CC)S(=O)(=O)c1ccc(S(=O)(=O)N2CCCC(C(=O)NC3CC3)C2)cc1 (stereo not drawn) | -83 | i | i | i | ? | i
COc1ccc(CCNC(=O)c2ccc(-c3ccc([N+](=O)[O-])cc3)o2)cc1OC | -69 | i | ? | i | ? | i
CN(C)c1ccc(/C=C/c2ccnc3ccccc23)cc1N | nt | i | nt | nt | nt | i
Cc1cccc(Nc2c3c(nc4ccccc24)CCC3)c1 | i | i | ? | ? | 11µM | i
CCn1c(=NC(=O)c2ccc(S(=O)(=O)N3CCCC3)cc2)sc2cc(Br)ccc21 | i | i | i | nt | i | i
CC(Nc1nc(-c2ccc(F)cc2)cs1)c1nc2cc(Cl)c(Cl)cc2n1CCOCCO (stereo not drawn) | i | ? | nt | i | nt | ?
O=C(Nc1ccc(F)cc1)Nc1csc2ccccc12 | -75 | ? | ? | i | ? | ?
O=C(CCN1C(=O)/C(=C\c2ccccc2)SC1=S)NNC(=O)c1cccnc1 | -62 | i | ? | i | ? | i
Cc1ccc(S(=O)(=O)N(CC(=O)Nc2ccc(F)cc2F)Cc2ccc(F)cc2)cc1 | ? | i | i | nt | i | i
CCOc1ccccc1C1CC(=O)NC(C)=C1C(=O)OC1CCCCCC1 (stereo not drawn) | i | i | i | nt | ? | i
COC(=O)[C@]12CCCCC=C1N(Cc1ccco1)C(=O)[C@H](CC(=O)N1CCC(c3ccccc3)CC1)C2 | i | i | nt | nt | nt | i
COc1cc(NS(C)(=O)=O)ccc1Nc1c2ccccc2nc2ccccc12 | -97 | ? | 0.58µM | 0.89µM | 0.73µM | 0.5µM
O=S1(=O)CCOC[C@H](CC2CCCCC2)N1Cc1ccc(Cl)cc1 | i | i | nt | i | nt | i
O=C(Nc1nc2cc3c(cc2s1)OCCO3)C1=COCCO1 | + | nt | nt | i | nt | nt
COc1cccc(Oc2nnnn2-c2ccccc2)c1 | i | nt | i | i | i | nt
Cc1nn(C(=O)c2ccccc2)c(C)c1S(=O)(=O)N1CCOCC1 | i | i | i | nt | nt | i
CCc1ccc(/C=C2\SC(=S)N(CCCC(=O)N(CCO)c3ccccc3)C2=O)cc1 | -97.7 | ? | nt | nt | nt | ?
SMILES | HCMV antiviral | VACV Venus inh | Lassa entry inh | HCV inhibitor | Marburg entry inh | Vaccinia mCherry
COc1cccc(-c2nc(-c3ccc4c(c3)-c3ccccc3S4(=O)=O)c(-c3ccccc3)[nH]2)c1OC | i | i | i | ? | ? | nt
CNS(=O)(=O)c1cn(CC(=O)N2CCN(c3ccccc3OC)CC2)cc1S(=O)(=O)NC | i | i | i | nt | nt | i
O=c1c2cn[nH]c2nc(SCc2cc(=O)n3cc(Br)ccc3n2)n1-c1ccc(Br)cc1 | -72 | ? | i | ? | ? | ?
Cc1nc(-c2ccccc2)cc(N2CCCC2)n1 | i | nt | i | 8.91µM | i | nt
Cc1ccccc1N=C1NC(=O)/C(=C/c2cccn2C)S1 | i | nt | nt | i | nt | nt
Cc1cccc(NC(=O)c2c([N+](=O)[O-])c(C(C)(C)C)nn2C)c1 | i | i | ? | i | ? | i
COc1cccc2sc(N(CCN(C)C)C(=O)c3ccc(S(=O)(=O)N4CCCC4)cc3)nc12 | i | i | i | i | i | i
CCN(CC)S(=O)(=O)c1ccc(N2CCN(c3ccccc3O)CC2)nc1 | i | i | i | 11µM | ? | ?
CC(=O)Nc1ccc(/C=C/c2ccnc3ccccc23)cc1[N+](=O)[O-] | nt | i | nt | nt | nt | i
COC(=O)c1ccc(/C=C2\SC(=S)N(CCCC(=O)NCCCN3CCOCC3)C2=O)cc1 | ? | i | nt | i | ? | i
CN1NC(=O)c2ccccc2NC1=S | -60.7 | nt | nt | nt | nt | nt
O=C(NCc1ccc(Cl)cc1)c1ccc(-c2ccccc2C(F)(F)F)o1 | i | i | 5.2µM | i[8.37 µM] | i | i
CC(C)CCNC(=O)c1cc(Sc2ccc(F)cc2F)nc2ccccc12 | i | i | i | nt | nt | i
Cn1cc(C(=O)N/N=C/c2ccc(Br)c([N+](=O)[O-])c2)c2ccccc21 | ? | i | i | ? | i | i
COc1ccc(CN(C2CCCCC2C)S(=O)(=O)c2ccc(S(=O)(=O)N(C)C)cc2)cc1OC (stereo not drawn) | -79.2 | i | ? | i | ? | i
CCCCNC(=O)COC(=O)c1c2c(nc3ccccc13)/C(=C/c1cccs1)CC2 | i | ? | ? | 2.24µM | ? | i
O=c1[nH]c(/C=C2\C=Nc3ccccc32)c(O)n1Cc1ccccc1F | i | ? | nt | 4.5µM | ? | ?
C=CCn1c(-c2cccs2)nc2nc3ccccc3nc21 | i | i | i | i | i | nt
COCCNC(=O)CCCn1c(SCC(=O)c2ccc(F)cc2)nc2c(sc3ccccc32)c1=O | i | i | i | nt | i | i
CCC(=O)N1N=C(c2ccc(NS(=O)(=O)c3ccccc3)cc2)CC1c1ccco1 (stereo not drawn) | i | nt | nt | 11µM | nt | nt
Cc1cc(C)c2nc(NNC(=O)c3ccc(S(=O)(=O)N4CCCCC4)cc3)sc2c1 | -96.0 | ? | ? | 6.31µM | ? | ?
Cc1cc(N)c2ccccc2[n+]1CCCCCCCCCCCCCC[n+]1c(C)cc(N)c2ccccc21 | nt | nt | nt | nt | 8.91µM | nt
CCOC(=O)c1c(NC(=S)N2CCN(C)CC2)sc2c1CCN(C(=O)OCC)C2 | -99 | i | i | 6.3µM | ? | i
CCN(CC)C(=O)c1nn(-c2ccccc2)c2c1C1CCC2(C)C1(C)C (stereo not drawn) | -94.8 | i | ? | 12.6µM | ? | i
CCOc1ccc(S(=O)(=O)Nc2cc(SCC(=O)O)c(O)c3ccccc23)cc1 | i | nt | nt | 10µM | nt | nt
COc1ccc(C)cc1NC(=O)C1CCN(S(=O)(=O)c2ccc3c(c2)CCCN3C(C)=O)CC1 | i | i | i | nt | nt | i
COC(=O)c1cccc(N2C(=O)C[C@](Sc3ccc(OC)cc3)(C(=O)N(C)C)[C@H]2c2ccc(OC)cc2)c1 | i | nt | nt | nt | nt | nt
